Screening data (PubChem BioAssay)
AMA1-RON2 inh: disrupts binding of P. falciparum AMA1 to RON2 | Potency, µM (top dose mostly 58.2 µM), hits mostly inhibitors | 0.2% of 360,000 active | AlphaScreen AMA1-biotinylated RON2 peptide binding; further: nearly all actives have a fitted effect of over 45% in size
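AMA1 (3D7) with his tag at 25 nM final met compounds first, then biotinylated RON2 peptide at 25 nM; detection used donor plus acceptor beads, 10 µg/mL apiece, read by AlphaScreen after 30 min at room temperature.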
Shiga toxin inh: Shiga toxin inhibition | Vero cells, Shiga toxin protein synthesis inhibition reporter | inhibition, % at 38.7 µM | 9.2% of 290,000 active; in the data active means inhibition mostly above about 28%, no sharp cut-off; inactive means mostly below about 43%
Pf growth 96h: P. falciparum growth inhibition at 96 hour, primary screen for plastid delayed-death inhibitors; Potency, µM (titrated, usually from 28.7 µM), hits mostly inhibitors; P. falciparum luciferase reporter growth, 96 h; 6.9% of 320,000 active
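Delayed-death screen, second-generation endpoint: infected erythrocytes, 2% hematocrit, 0.05% parasitemia final; 96 hours at 37 C, 5% CO2; luciferase detection reagent; luminescence decrease equals reduced growth.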
HCV inh: HCV inhibition. 3.4% of 340,000 active. AID 651820. Potency, µM (doses to about 41.8 µM), hits mostly inhibitors. Huh7.5.1 HCVcc-Cre infection, luciferase reporter, 44 h
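Compounds are dispensed onto cells plated 4 h earlier at 1,000 per well, with HCVcc-Cre virus (about 0.5 moi) added next. Following 44 h of culture, luminescent signal is measured for 15 sec after 15 min with substrate at room temperature.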
Pf growth 48h: P. falciparum growth inhibition at 48 hours (one generation) | P. falciparum luciferase growth in erythrocytes, 48 h | Potency, µM (highest dose often 28.7 µM), usual class: inhibitors | 5.9% of 310,000 active
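Firefly luciferase activity from engineered P. falciparum reports growth; inhibitors lower the luminescent signal. Cultures contained 2% hematocrit erythrocytes at 0.1% final parasitemia.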
Cycloheximide cs: affects cycloheximide protein synthesis inhibition readout, counter-screen; 12% of 300,000 active; cell reporter, cycloheximide protein synthesis inhibition counterscreen; max response, %; AID 2314; in the data active means max response mostly above about 13%, no sharp cut-off; inactive means mostly below about 14%; further: read at 38.3 µM for the half of the compounds with a filed dose
A number is an active result; - = inactive; ? = inconclusive; . = no result shown; [ ] = dose if it differs, or a comment. Rows were chosen to be rich in hits. Some 21% of all compounds tested hit in one or more screens of this group. Unless noted, the call rests on the fitted dose curve; in most records, active means well fitted curve in the direction sought with a large enough effect; inconclusive means small, poorly fitted or top-dose-only effect, or another doubt; inactive means no such curve, though single readings can be large; an effect the other way counts as inactive or inconclusive.

SMILES | AMA1-RON2 inh | Shiga toxin inh | Pf growth 96h | HCV inh | Pf growth 48h | Cycloheximide cs
COc1ccc(CNc2ccc3c(c2)nc(C)n3C)cc1 | ? | 60.2 | . | - | . | 24.8
COC(=O)c1ccc2nc(-c3cccc(Cl)c3)c(Cc3ccsc3)n2c1 | - | . | . | . | . | .
COc1cc(CCCN2C(=O)C(=O)NC[C@@H]2c2ccccc2)cc(OC)c1OC | - | - | - | - | - | -
C=CCNC(=O)Cc1ccc(S(=O)(=O)N2CCOCC2)s1 | - | . | ? | - | ? | .
CCCC(=O)N1CCC1(C)C(=O)Nc1ccc2c(c1)CCN2C(C)=O (configuration not stated) | - | . | . | . | . | .
Cc1ccc(S(=O)(=O)NNC(=O)c2ccncc2)cc1 | - | - | ? | - | - | -
Cc1cc(CN(C)C(=O)c2ccc(OC3CCN(S(=O)(=O)N(C)C)CC3)cc2)n[nH]1 | - | - | - | - | ? | -
COC(=O)c1cc(-c2c(C)nn(-c3ccccc3)c2C)n[nH]1 | - | 58 | - | ? | - | 26
S=C(NCCc1ccccc1)Nc1ccccn1 | - | 92 | ? | - | - | 39
O=C(Cc1c(Cl)cccc1Cl)OCc1ccccn1 | - | 59.3 | ? | - | ? | 24.8
COC(=O)c1cc(C(=O)OCC(=O)Nc2ccc(N3CCOCC3)cc2)cc([N+](=O)[O-])c1 | - | . | . | - | . | .
Cc1ccc2c(=O)c(C(=O)NCc3cccs3)c[nH]c2c1 | - | 51 | - | - | ? | 23
CCc1nnc(NC(=O)c2ccc(S(=O)(=O)N(C)Cc3ccccc3)cc2)o1 | - | - | - | ? | - | -
O=C(Nc1ccccc1C(=O)N/N=C/c1ccc(F)cc1)c1ccccc1Br | - | - | ? | . | ? | 17.3
Cc1ccccc1NC(=O)c1cnn(-c2ccccc2)c1C | - | 75 | - | - | - | 42
O=C(Cc1ccsc1-c1ccccc1)NO | - | - | - | 10µM | 13µM | -
CN(C)CCC1(C2=CCCC2)CC/C(=C/c2ccc(Cl)cc2)C1=O (configuration not stated) | - | . | . | ? | . | .
O=C(COc1cc(F)ccc1[N+](=O)[O-])Nc1cccc(S(=O)(=O)NC2=NCCC2)c1 | - | . | - | - | - | .
O=C(NCC1CCCO1)c1cc(Br)c(Br)s1 (configuration not stated) | - | - | - | - | - | -
Cn1cc([C@@H]2C[C@H]3CN(Cc4cccc(Cl)c4)C(=O)[C@]34CCCN24)c(-c2ccccc2)n1 | - | - | 2.94µM | 10µM | - | -
CC(C)c1ccc(-n2nnnc2SCc2nc(N)nc(N)n2)cc1 | - | . | . | . | . | .
COc1cccc(CNC(=O)c2cc3c(c(-c4cccc(-c5cccc(C#N)c5)c4)n2)[C@H](CCO)N(S(=O)C(C)(C)C)C3)c1 (some centres not stated) | - | . | . | . | . | .
C=CCSC1=C(C#N)C(c2ccc(OCC)cc2)CC(=O)N1 (configuration not stated) | - | - | 7.4µM | - | . | -
C/C(=N\NC(=O)C1CCCN(S(=O)(=O)c2ccccc2)C1)c1cccnc1 (configuration not stated) | - | - | 9.3µM | - | - | -
CCN(Cc1ccccc1)S(=O)(=O)c1ccc(C(=O)Nc2nnc(C)o2)cc1 | - | - | ? | ? | 9.3µM | -
SMILES | AMA1-RON2 inh | Shiga toxin inh | Pf growth 96h | HCV inh | Pf growth 48h | Cycloheximide cs
O=C(Nc1nc2ccccc2s1)c1cc(-c2ccco2)nc2ccccc12 | ? | 60 | - | ? | - | 50
COc1ccc(-c2nc(NC(=O)C3CCN(c4nc5ccccc5o4)CC3)sc2C)cc1 | - | - | . | ? | 8.28µM | -
COC(=O)c1c(-c2ccc(OC)cc2)sc2ccc(-c3ccc4c(c3)OCO4)cc12 | - | . | . | - | . | .
COc1cc(-c2cc(NC(C)=O)c3ncc(-c4ccc(C(C)=O)cc4)n3c2)cc(OC)c1OC | - | . | . | . | . | .
CCOc1ccc2c(c1)nc(C)n2C | - | - | - | - | - | -
COc1ccccc1NC(=O)c1cc2ccc(O)cc2o/c1=N\O | - | - | - | ? | - | -
COc1cc(C(=O)Nc2ccc(Nc3ccccc3)cc2)cc(OC)c1OC | ? | - | 13.1µM | ? | - | -
Cc1nn(-c2ccccc2Cl)c(Cl)c1/C=N/Nc1cccc(C(=O)O)c1 | ? | 70.3 | - | - | - | 63.7
COC(=O)C(C(=O)OC)c1cc2c(cc1CNS(=O)(=O)c1ccc(C)cc1)OCO2 | - | . | . | . | . | .
CC1C(O)=C(c2nc3ccccc3[nH]2)C(=N)N1c1ccccc1 (configuration not stated) | - | 128 | - | ? | - | 24
CC(=O)Nc1nc(C)c(-c2csc(Nc3ccc(O)cc3)n2)s1 | - | - | ? | 10µM | 2.6µM | 15
CCOc1cc(C(=O)Nc2ccon2)cc(OCC)c1OCC | - | - | . | - | - | -
Nc1nc(N)c(C=Nc2ccc(Br)cc2)c(Nc2ccc(Br)cc2)n1 | - | - | 0.33µM | ? | 0.59µM | -
CCOC(=O)c1[nH]c(C)c(C(=O)Nc2cc(Cl)ccc2C)c1C | - | - | - | 1.3µM | - | -
CCC(Sc1nnc(-c2ccc(C)c(Cl)c2)n1CC)C(=O)Nc1nccs1 (configuration not stated) | - | - | - | ? | ? | -
COc1ccccc1OCCNC(=O)c1ccc(NC(=O)CC2SC(N3CCCC3)=NC2=O)cc1 (configuration not stated) | - | . | . | - | . | .
CC1CCN(CCNC(=S)Nc2ccc(Cl)cc2)CC1 | - | - | ? | ? | ? | -
CS/C(N)=N/N=C/c1ccc([N+](=O)[O-])cc1 | - | 75 | - | - | - | 30
CCN(CC)CCNC(=O)c1ccc(NC(=O)c2ccc3c(c2)CCC3)cc1 | - | - | 3.7µM | 11µM | 5.2µM | -
CN(C)S(=O)(=O)N1CCCC(C(=O)c2ccc(C(F)(F)F)cc2)C1 (configuration not stated) | - | - | 0.83µM | - | - | -
NC(=O)CCn1c(=O)oc2ccccc21 | - | - | - | - | - | -
Cc1ccc2sc(N(CCCN(C)C)C(=O)c3nc4ccccc4s3)nc2c1C | - | - | - | ? | ? | -
CNc1ncnc2c1ncn2[C@H]1CN(Cc2ccc3c(c2)OCO3)C[C@@H](CO)O1 | - | . | . | . | . | .
Cc1ccccc1CSc1nn2c(=O)c(C)nnc2s1 | - | - | ? | - | 5.22µM | -
CCOCCCn1c(=S)[nH]c2cc(C(=O)NC3CCCC(C)C3C)ccc2c1=O (configuration not stated) | - | - | ? | - | - | -
O=S(=O)(NC(=NC1CCCCC1)c1ccccc1F)c1ccccc1 | - | - | - | - | - | -
